Out of some 39,000 compounds screened, about 3,300 (8.5%) were called active. The sample holds actives, similar compounds and a random draw of the others, so the mix is not that of the screen.

For this assay, the system named is HepG2. Nature of the assay: cytotoxicity call (relative viability < 0.9). To be noted: 10 µM.
Take `CN1CC(CNC(=O)OCc2ccccc2)CC2c3cccc4c3c(cn4C)CC21` (stereo unspecified): the cytotoxicity call was “active”.
In the case of `C[C@@H](N)C(=O)N[C@@H](CO)C(=O)N[C@H](C(=O)N[C@H](C(=O)N[C@H](C(=O)N[C@@H](CC(N)=O)C(=O)N[C@@H](Cc1ccc(O)cc1)C(=O)N[C@H](C(N)=O)[C@@H](C)O)[C@@H](C)O)[C@@H](C)O)[C@@H](C)O`, the cytotoxicity call was “inactive”.
As for `CC12CCC(=O)C=C1CCC1C2CCC2(C)C(O)CCC12` (stereo unspecified), the entry is “inactive”; as for `CC(C)Oc1ccccc1CCN`, “inactive”.
In the case of `CN1CCOC[C@]2(CCCNC2)C1`, the cytotoxicity call was “inactive”.
As for `c1csc(N2CCNCC2)n1`, the entry is “inactive”; as for `O=C1CC(=O)N(Cc2ccccc2)C(=O)N1`, “inactive”; as for `O=C(O)CC[N+](=O)[O-]`, “inactive”.
The entry for `CC(C)C[C@@H]1C(=O)N2CCC[C@@H]2[C@]2(O)O[C@@](NC(=O)[C@@H]3C=C4c5cccc6[nH]c(Br)c(c56)C[C@@H]4N(C)C3)(C(C)C)C(=O)N12` is “inactive”.
As for `Cc1cc(CCN)on1`, the entry is “inactive”; as for `O=[N+]([O-])O[C@@H]1CO[C@H]2[C@@H]1OC[C@@H]2O`, “inactive”; as for `CC(=O)OC1C(=O)C2(C)C(O)CC3OCC3(OC(C)=O)C2C(OC(=O)c2ccccc2)C2(O)CC(O)C(C)=C1C2(C)C` (stereo unspecified), “active”.
As to `CN(C)C(=O)[C@@]1(Cc2ccccc2CN=[N+]=[N-])N=C(c2ccc(OCCCO)cc2)O[C@H]1c1ccccc1N=[N+]=[N-]`, the cytotoxicity call is “active”.
As for `O[C@H]1C2CN3CCN(C2)CC1(c1ccccc1)C3`, the entry is “inactive”; as for `CCCCC1C(=O)NC(=S)NC1=O`, “inactive”.
The entry for `CN1CCN(c2nc(=O)c3c([nH]2)CCCC3)CC1` is “inactive”; for `c1cc(N2CCNCC2)ccn1` it is “inactive”.
As for `O=C1C=CC(=O)c2c(O)cccc21`, the entry is “active”; as for `O=C(O)c1cc(Cl)ccc1Cl`, “inactive”.
As to `C[C@@H]1CCC(=O)O1`, the cytotoxicity call is “inactive”.
The entry for `C=CCOC(=O)[C@@H]1[C@@H](C(=O)OC)N(C)[C@@H](c2ccccc2)[C@]12C(=O)Nc1ccc(I)cc12` is “inactive”.

Source of the values: the antibiotic and cytotoxicity screens of Wong et al. (2023).
